{
  "source": "paper PMC9911399",
  "about": "“Two distinct binding modes provide the RNA-binding protein RbFox with extraordinary sequence specificity”",
  "binders": {"B1": {"name": "AUCUGAU (DNA:RNA)", "RNA": "GGGAGACCGGAAUUCAGAUUGUCCAUCUGAUUUAAAUCCCGUCGUAGCCACCA", "DNA 1": "CAATCTGAATTCCGGTCTCCC", "DNA 2": "TGGTGGCTACGACGGGATT"}, "B2": {"name": "UCGGCUA (DNA:RNA)", "RNA": "GGGAGACCGGAAUUCAGAUUGUCCUCGGCUAUUAAAUCCCGUCGUAGCCACCA", "DNA 1": "CAATCTGAATTCCGGTCTCCC", "DNA 2": "TGGTGGCTACGACGGGATT"}, "B3": {"name": "AAGGAAC (DNA:RNA)", "RNA": "B1 RNA with U26A, C27G, U28G, G29A, U31C", "DNA 1": "CAATCTGAATTCCGGTCTCCC", "DNA 2": "TGGTGGCTACGACGGGATT"}, "B4": {"name": "GCCACUG (DNA:RNA)", "RNA": "B2 RNA with U25G, G27C, G28A, A31G", "DNA 1": "CAATCTGAATTCCGGTCTCCC", "DNA 2": "TGGTGGCTACGACGGGATT"}, "B5": {"name": "AAGCCCU (DNA:RNA)", "RNA": "B1 RNA with U26A, C27G, U28C, G29C, A30C", "DNA 1": "CAATCTGAATTCCGGTCTCCC", "DNA 2": "TGGTGGCTACGACGGGATT"}, "B6": {"name": "CGAACAU (DNA:RNA)", "RNA": "B1 RNA with A25C, U26G, C27A, U28A, G29C", "DNA 1": "CAATCTGAATTCCGGTCTCCC", "DNA 2": "TGGTGGCTACGACGGGATT"}, "B7": {"name": "GCCGAGU (DNA:RNA)", "RNA": "B1 RNA with A25G, U26C, U28G, G29A, A30G", "DNA 1": "CAATCTGAATTCCGGTCTCCC", "DNA 2": "TGGTGGCTACGACGGGATT"}, "B8": {"name": "CUUGAUA (DNA:RNA)", "RNA": "B2 RNA with U25C, C26U, G27U, C29A", "DNA 1": "CAATCTGAATTCCGGTCTCCC", "DNA 2": "TGGTGGCTACGACGGGATT"}, "B9": {"name": "AGCGCUC (DNA:RNA)", "RNA": "B2 RNA with U25A, C26G, G27C, A31C", "DNA 1": "CAATCTGAATTCCGGTCTCCC", "DNA 2": "TGGTGGCTACGACGGGATT"}, "B10": {"name": "ACCCAAG (DNA:RNA)", "RNA": "B1 RNA with U26C, U28C, G29A, U31G", "DNA 1": "CAATCTGAATTCCGGTCTCCC", "DNA 2": "TGGTGGCTACGACGGGATT"}, "B11": {"name": "GUGAAUG (DNA:RNA)", "RNA": "B2 RNA with U25G, C26U, G28A, C29A, A31G", "DNA 1": "CAATCTGAATTCCGGTCTCCC", "DNA 2": "TGGTGGCTACGACGGGATT"}, "B12": {"name": "GUGAAUU (DNA:RNA)", "RNA": "B1 RNA with A25G, C27G, U28A, G29A, A30U", "DNA 1": "CAATCTGAATTCCGGTCTCCC", "DNA 2": "TGGTGGCTACGACGGGATT"}, "B13": {"name": "GUGUGAA (DNA:RNA)", "RNA": "B1 RNA with A25G, C27G, U31A", "DNA 1": "CAATCTGAATTCCGGTCTCCC", "DNA 2": "TGGTGGCTACGACGGGATT"}, "B14": {"name": "AAAUCUU (DNA:RNA)", "RNA": "B1 RNA with U26A, C27A, G29C, A30U", "DNA 1": "CAATCTGAATTCCGGTCTCCC", "DNA 2": "TGGTGGCTACGACGGGATT"}, "B15": {"name": "UGAGAAU (DNA:RNA)", "RNA": "B1 RNA with A25U, U26G, C27A, U28G, G29A", "DNA 1": "CAATCTGAATTCCGGTCTCCC", "DNA 2": "TGGTGGCTACGACGGGATT"}, "B16": {"name": "GCUUAUG (DNA:RNA)", "RNA": "B2 RNA with U25G, G27U, G28U, C29A, A31G", "DNA 1": "CAATCTGAATTCCGGTCTCCC", "DNA 2": "TGGTGGCTACGACGGGATT"}, "B17": {"name": "CCUACGU (DNA:RNA)", "RNA": "B2 RNA with U25C, G27U, G28A, U30G, A31U", "DNA 1": "CAATCTGAATTCCGGTCTCCC", "DNA 2": "TGGTGGCTACGACGGGATT"}, "B18": {"name": "CACCCGC (DNA:RNA)", "RNA": "B1 RNA with A25C, U26A, U28C, G29C, A30G, U31C", "DNA 1": "CAATCTGAATTCCGGTCTCCC", "DNA 2": "TGGTGGCTACGACGGGATT"}, "B19": {"name": "UACUGGU (DNA:RNA)", "RNA": "B1 RNA with A25U, U26A, A30G", "DNA 1": "CAATCTGAATTCCGGTCTCCC", "DNA 2": "TGGTGGCTACGACGGGATT"}, "B20": {"name": "UGGAGUG (DNA:RNA)", "RNA": "B2 RNA with C26G, G28A, C29G, A31G", "DNA 1": "CAATCTGAATTCCGGTCTCCC", "DNA 2": "TGGTGGCTACGACGGGATT"}, "B21": {"name": "CGGAUGC (DNA:RNA)", "RNA": "B2 RNA with U25C, C26G, G28A, C29U, U30G, A31C", "DNA 1": "CAATCTGAATTCCGGTCTCCC", "DNA 2": "TGGTGGCTACGACGGGATT"}, "B22": {"name": "GGAUCCG (DNA:RNA)", "RNA": "B1 RNA with A25G, U26G, C27A, G29C, A30C, U31G", "DNA 1": "CAATCTGAATTCCGGTCTCCC", "DNA 2": "TGGTGGCTACGACGGGATT"}, "B23": {"name": "UGGAGAC (DNA:RNA)", "RNA": "B1 RNA with A25U, U26G, C27G, U28A, U31C", "DNA 1": "CAATCTGAATTCCGGTCTCCC", "DNA 2": "TGGTGGCTACGACGGGATT"}, "B24": {"name": "UGGAUGG (DNA:RNA)", "RNA": "B2 RNA with C26G, G28A, C29U, U30G, A31G", "DNA 1": "CAATCTGAATTCCGGTCTCCC", "DNA 2": "TGGTGGCTACGACGGGATT"}, "B25": {"name": "UGGAUGC (DNA:RNA)", "RNA": "B2 RNA with C26G, G28A, C29U, U30G, A31C", "DNA 1": "CAATCTGAATTCCGGTCTCCC", "DNA 2": "TGGTGGCTACGACGGGATT"}, "B26": {"name": "UGGAGAG (DNA:RNA)", "RNA": "B1 RNA with A25U, U26G, C27G, U28A, U31G", "DNA 1": "CAATCTGAATTCCGGTCTCCC", "DNA 2": "TGGTGGCTACGACGGGATT"}, "B27": {"name": "UGGAUCC (DNA:RNA)", "RNA": "B2 RNA with C26G, G28A, C29U, U30C, A31C", "DNA 1": "CAATCTGAATTCCGGTCTCCC", "DNA 2": "TGGTGGCTACGACGGGATT"}, "B28": {"name": "CGGAGUG (DNA:RNA)", "RNA": "B2 RNA with U25C, C26G, G28A, C29G, A31G", "DNA 1": "CAATCTGAATTCCGGTCTCCC", "DNA 2": "TGGTGGCTACGACGGGATT"}, "B29": {"name": "UGGACUG (DNA:RNA)", "RNA": "B2 RNA with C26G, G28A, A31G", "DNA 1": "CAATCTGAATTCCGGTCTCCC", "DNA 2": "TGGTGGCTACGACGGGATT"}, "B30": {"name": "UGGAUCG (DNA:RNA)", "RNA": "B2 RNA with C26G, G28A, C29U, U30C, A31G", "DNA 1": "CAATCTGAATTCCGGTCTCCC", "DNA 2": "TGGTGGCTACGACGGGATT"}, "B31": {"name": "CGGACUG (DNA:RNA)", "RNA": "B2 RNA with U25C, C26G, G28A, A31G", "DNA 1": "CAATCTGAATTCCGGTCTCCC", "DNA 2": "TGGTGGCTACGACGGGATT"}},
  "note": "Numbering of substitutions follows the chain as printed; changes in the protein carry UniProt numbers. Over roughly 16,000 sequences, “ka relative to ugcaugu” has its median near 0.096; the highest 2% begin near 0.35. The list comes from a sample in which the highest values are over-represented; it also holds similar and randomly drawn sequences.",
  "data": [
    {"target": "T1, RBFOX1 RRM RbFoxmut (Fox-RRM*) (Homo sapiens, UniProt Q9NWB1 109-208, R118D;E147R;N151S;E152T)", "T1 sequence": "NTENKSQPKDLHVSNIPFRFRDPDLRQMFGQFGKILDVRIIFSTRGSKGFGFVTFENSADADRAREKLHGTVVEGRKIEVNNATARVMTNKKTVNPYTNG", "test": "EMSA; HiTS-Eq, 1 nM pool, 10 min; buffer printed only for the single-RNA assays: 10 mM Tris pH 7.5, 150 mM NaCl, 3.4 mM EDTA, 0.001% NP-40, 30 C", "settings": "tags: His6 N-terminal (pET28a); label: 5' 32P", "method_in_brief": "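A pool of RNA with 7 randomized nucleotides, 5′-radiolabelled and with DNA-annealed flanks, was equilibrated at 1 nM for 10 min in 50 µL with purified RbFox RRM, wild type or mutant, across increasing protein concentrations. Free RNA was separated by 8% native PAGE, excised, reverse-transcribed, barcoded by PCR and sequenced. Relative association constants were obtained from read-count changes of each RNA species versus the control reaction and normalised to the cognate motif.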", "values": [
      {"binder": "B1", "binding signal": "0.0592 KA relative to UGCAUGU"},
      {"binder": "B2", "binding signal": "0.106 KA relative to UGCAUGU"},
      {"binder": "B3", "binding signal": "0.057 KA relative to UGCAUGU"},
      {"binder": "B4", "binding signal": "0.101 KA relative to UGCAUGU"},
      {"binder": "B5", "binding signal": "0.0868 KA relative to UGCAUGU"},
      {"binder": "B6", "binding signal": "0.0626 KA relative to UGCAUGU"},
      {"binder": "B7", "binding signal": "0.123 KA relative to UGCAUGU"},
      {"binder": "B8", "binding signal": "0.134 KA relative to UGCAUGU"},
      {"binder": "B9", "binding signal": "0.0471 KA relative to UGCAUGU"},
      {"binder": "B10", "binding signal": "0.0886 KA relative to UGCAUGU"},
      {"binder": "B11", "binding signal": "1.45 KA relative to UGCAUGU"},
      {"binder": "B12", "binding signal": "0.118 KA relative to UGCAUGU"},
      {"binder": "B13", "binding signal": "0.132 KA relative to UGCAUGU"},
      {"binder": "B14", "binding signal": "0.0581 KA relative to UGCAUGU"},
      {"binder": "B15", "binding signal": "0.092 KA relative to UGCAUGU"},
      {"binder": "B16", "binding signal": "0.142 KA relative to UGCAUGU"},
      {"binder": "B17", "binding signal": "0.146 KA relative to UGCAUGU"},
      {"binder": "B18", "binding signal": "0.0852 KA relative to UGCAUGU"},
      {"binder": "B19", "binding signal": "0.103 KA relative to UGCAUGU"},
      {"binder": "B20", "binding signal": "0.45 KA relative to UGCAUGU"},
      {"binder": "B21", "binding signal": "0.189 KA relative to UGCAUGU"},
      {"binder": "B22", "binding signal": "0.153 KA relative to UGCAUGU"},
      {"binder": "B23", "binding signal": "0.0876 KA relative to UGCAUGU"},
      {"binder": "B24", "binding signal": "0.332 KA relative to UGCAUGU"},
      {"binder": "B25", "binding signal": "0.438 KA relative to UGCAUGU"},
      {"binder": "B26", "binding signal": "0.108 KA relative to UGCAUGU"},
      {"binder": "B27", "binding signal": "0.211 KA relative to UGCAUGU"},
      {"binder": "B28", "binding signal": "0.198 KA relative to UGCAUGU"},
      {"binder": "B29", "binding signal": "0.418 KA relative to UGCAUGU"},
      {"binder": "B30", "binding signal": "0.597 KA relative to UGCAUGU"},
      {"binder": "B31", "binding signal": "0.353 KA relative to UGCAUGU"}
    ]}
  ]
}
